Among the data in ChEMBL document CHEMBL3988442, “University of Dundee, Small-Polar-MMV Screening Library” (2021) are Percent Effect values, retold here.

Among all 69,000 compounds or so, about 50 (0.07%) showed an effect of 50% or more. The entries come from a sample that favours strong results as a whole.

Sequence of Lysine--tRNA ligase (Plasmodium falciparum (isolate 3D7)) (Q8IDJ8 1-583): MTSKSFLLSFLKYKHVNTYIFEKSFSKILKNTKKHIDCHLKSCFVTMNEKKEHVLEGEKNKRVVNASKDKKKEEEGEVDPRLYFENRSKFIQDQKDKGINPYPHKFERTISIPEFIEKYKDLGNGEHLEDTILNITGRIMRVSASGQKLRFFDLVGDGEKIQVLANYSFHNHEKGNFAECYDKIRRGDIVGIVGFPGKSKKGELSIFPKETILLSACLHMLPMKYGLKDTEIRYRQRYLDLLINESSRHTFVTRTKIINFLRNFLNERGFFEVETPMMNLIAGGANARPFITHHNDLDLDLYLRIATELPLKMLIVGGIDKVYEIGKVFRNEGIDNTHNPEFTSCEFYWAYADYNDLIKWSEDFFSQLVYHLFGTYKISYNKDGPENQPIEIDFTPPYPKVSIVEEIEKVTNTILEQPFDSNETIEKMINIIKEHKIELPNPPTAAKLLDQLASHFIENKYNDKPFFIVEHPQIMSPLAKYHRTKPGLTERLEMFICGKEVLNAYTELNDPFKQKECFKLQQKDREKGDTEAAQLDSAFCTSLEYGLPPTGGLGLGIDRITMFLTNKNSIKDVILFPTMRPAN

The experiment has as its target Lysine--tRNA ligase (Plasmodium falciparum (isolate 3D7)) (UniProt Q8IDJ8). As to the kind of experiment: Pf-KRS-1 (Lysyl-RNA Synthetase-1, KRS-1, cytosolic KRS) from Plasmodium falciparum. Inhibitor assay, 384 well plate, luminescence read. It is filed as functional. Further details: scale not given: in the data most compounds retested in dose-response had high values. The note with it: 30 µM.
For the compound `CC(C)(C)n1ncc2c1NC(=O)CC2c1c(F)cccc1F` (stereo unspecified), the Percent Effect came to 5.99%. In the case of `CCn1nc2c(cc1=O)CN(CC1CCCCO1)CC2` (stereo unspecified) it was -3.92%; in that of `CCCOC(C)Cn1ccc2[nH]c(=O)c(C#N)cc2c1=O` (stereo unspecified), 61.2%. In the case of `COc1ccc(OC)c(C2SCC(=O)Nc3n[nH]cc32)c1` (stereo unspecified) it was 4.67%; in that of `COc1ccc(OC)c(C2CC(=O)Nc3nc(N4CCOCC4)sc32)c1` (stereo unspecified), 84.5%; in that of `CCCn1cc(NC(=O)c2ccc(NC(=O)NC3CC3)cc2)ccc1=O`, 3.05%.

As for `CC(=O)N1CCO[C@@H]2CN(S(=O)(=O)C3CC3)CC[C@@H]2C1`, the Percent Effect was found to be 2.76%. The same measure for `Cn1cccc1C(=O)N1C[C@H](OCC2CCOCC2)[C@H]2COC[C@H]21`: 3.49%. In the case of `CCCn1cc(NC(=O)c2ccc(N(C)CC)cc2)ccc1=O` it was 6.21%; in that of `O=C(c1ccco1)N1CC[C@@H]2O[C@H](COCC3CCOCC3)CC[C@@H]21`, 0.363%. In the case of `COc1cccc(C2SCC(=O)Nc3ccsc32)c1OC` (stereo unspecified) it was 1.9%; in that of `Cc1nnsc1CN1C[C@H]2CC[C@@H]1CN(Cc1ccccc1)C2`, 2.23%; in that of `CC(C)C1CCCN1C(=O)Nc1ccc(=O)n(C)c1` (stereo unspecified), 81%. With `CS(=O)(=O)NC[C@@H]1OC[C@H]2CN(Cc3ccccc3)CC[C@H]21`, the Percent Effect was 3.37%.

As to `COC(=O)c1ccc2ccn(CC3CCCCO3)c(=O)c2c1` (stereo unspecified), the Percent Effect turned out to be 78.6%.

Turning to `CCCN(C(=O)c1cccnc1)c1nc2c(s1)CCc1c-2cnn1C`, the Percent Effect was 44%. In the case of `COC[C@@]12CC[C@@H](N3CCOCC3)C[C@H]1CCN(c1nc(CO)cs1)C2` it was 10.3%. Turning to `COCCn1cc(NC(=O)NC(C)CCc2ccccc2)ccc1=O` (stereo unspecified), the Percent Effect stood at 64.7%. In the case of `Cc1ncncc1C(=O)N1C[C@H]2CC[C@@H]1CN(C(=O)c1ccncc1)C2` it was 4.91%. In the case of `CNC(=O)N1CC[C@H]2N(C)CC[C@@]2(C(=O)N2CCOCC2)CC1` it was 5.59%. In the case of `COC(=O)c1ccc2ccn(CC3COCCO3)c(=O)c2c1` (stereo unspecified) it was 26.4%; in that of `CS(=O)(=O)N1C[C@@H]2COC[C@@H](CC(=O)N3CCCCO3)[C@@H]2C1`, -2.78%. Take `CCCN1CCN(C(=O)c2cccc3cccnc23)[C@H]2CS(=O)(=O)C[C@H]21`: the Percent Effect was determined as -0.361%. In the case of `COCCN1CCO[C@@H]2CN(Cc3ccc(C)o3)C[C@@H]2C1` it was 3.96%. In the case of `O=C([C@H]1COC[C@H]2CN(c3ccncn3)C[C@H]21)N1CCCC1` it was -3.71%. Regarding `O=c1c(CN2CC3CCCN3C[C@@H]2CCO)coc2ccc(Cl)cc12` (stereo partly specified), the Percent Effect was 0.683%. In the case of `O=C(Nc1ccccc1)[C@H]1C[C@@H]2CN(S(=O)(=O)c3ccccc3)C[C@H]1O2` it was 1.2%; in that of `O=c1[nH]c2c(c(=O)n1C1CCCCC1)CCC2Nc1ccccc1Cl` (stereo unspecified), 61.5%; in that of `CCO[C@@H]1CN(S(=O)(=O)c2cn(C)cn2)[C@@H]2CCCO[C@@H]21`, 3.16%. Consider `CCCN(C(=O)c1ccncc1)c1nc2c(s1)CCc1c-2cnn1C`, for which the Percent Effect came out at 16.2%.

Consider `CC(NC(=O)C1=NN(C)C(=O)CC1)c1ccc(Cl)cc1Cl` (stereo unspecified), for which the Percent Effect amounted to 57.8%. Turning to `O=c1[nH]c2c(c(=O)n1C1CCCCC1)CCC2Nc1ccccc1` (stereo unspecified), the Percent Effect is 24.4%.

Consider `COc1cccc(-c2n[nH]c3c2CN(C(=O)c2ccncc2)CC3)c1`, for which the Percent Effect came out at 0.631%. As for `Cn1ncc2c1NC(=O)CC2c1ccc(Cl)cc1Cl` (stereo unspecified), the Percent Effect is 9.51%. Regarding `Cn1cc(C(C)(O)CNc2ccc(Cl)c(C#N)n2)cn1` (stereo unspecified), the Percent Effect turned out to be 18.4%.

For `CCCN1CCN(C(=O)c2cc3ccccc3cn2)[C@H]2CS(=O)(=O)C[C@H]21`, the Percent Effect was 4.93%. The same measure for `CO[C@H]1CCN(C2CCC2)[C@@H]2CN(Cc3ccncc3)C[C@H]12`: 3%; for `Cc1cccc(CO[C@H]2CN(c3nnc(C)s3)[C@@H]3CCCO[C@H]23)n1`: 3.74%. In the case of `CC(NC(=O)C1=NN(C)C(=O)CC1)c1ccccc1Cl` (stereo unspecified) it was 7.44%; in that of `COc1cccc(CN2C[C@H]3CCNCC[C@H]3S2(=O)=O)c1`, -2.39%; in that of `O=C(c1cocn1)N1C[C@H]2CCC[C@@]2(COCc2cccnc2)C1`, 2.44%. The same measure for `Cc1ccsc1C1CC(=O)Nc2c1cnn2C(C)C` (stereo unspecified): 3.08%.

For `CNc1nc2c(s1)C(c1c(Cl)cccc1Cl)CC(=O)N2` (stereo unspecified), the Percent Effect amounted to 35.2%. In the case of `Fc1cccc(CCN(c2ccc3nnnn3n2)C2CC2)c1` it was 5.52%. The same measure for `CCCN(C(=O)c1cnc(C)cn1)c1nc2c(s1)CCc1c-2cnn1C`: 40.4%; for `CC(C)c1ncc2c(n1)CN(CC1CCCCO1)CC2` (stereo unspecified): 2.58%. On to `COCc1nc2cc(NCc3csc(C)n3)ccc2o1`, for which the Percent Effect was 10.7%. The same measure for `O=C1CC(c2ccccc2F)c2c(n3ccsc3nc2=O)N1` (stereo unspecified): 6.5%; for `Cc1cc(Br)c(O)c(-c2nc(N3CCOCC3)sc2C)c1`: 2.13%; for `Cn1cc(NC(=O)N2CCCC2c2cccnc2)ccc1=O` (stereo unspecified): 4.14%. In the case of `O=C1CO[C@@H]2CN(Cc3nccs3)C[C@H]2N1Cc1ccncc1` it was 3.56%; in that of `COCCN(C(=O)c1cnccn1)c1nc2c(s1)CCc1c-2cnn1C`, 8.73%; in that of `Cn1cc(NC(=O)N2CCC(c3ccccc3)CC2)ccc1=O`, 45.4%. In the case of `CCC(Cn1ccc2[nH]c(=O)c(C#N)cc2c1=O)OC` (stereo unspecified) it was 34.1%. Regarding `CNc1nc2c(s1)C(c1ccccc1F)CC(=O)N2` (stereo unspecified), the Percent Effect was determined as 79.2%. In the case of `CNc1nc2c(s1)C(c1cccc(F)c1F)CC(=O)N2` (stereo unspecified), the Percent Effect was determined as 50.5%. In the case of `CNc1nc2c(s1)C(c1ccccc1Cl)CC(=O)N2` (stereo unspecified) it was 84.5%; in that of `COc1ccc(OC)c(C2CCN(CC(C)(C)N3CCOCC3)C2)c1` (stereo unspecified), 1.11%; in that of `O=C(c1ccc(=O)[nH]n1)N1CCCC1C1CCCC1` (stereo unspecified), 9.62%. In the case of `Cc1ccoc1C(=O)N1CC[C@H]2OCC[C@@]2(COCc2ccncc2)C1` it was 6.75%; in that of `COCCN1CCC(CNC(=O)c2c[nH]c(=O)c(Cl)c2)CC1`, 2.11%; in that of `O=C(c1cscn1)N1CC[C@@H]2[C@@H]1CCN2C1CCOCC1`, 1.62%. The same measure for `COc1cccc(-c2ncc(CN3C[C@@H]4CC[C@H](C3)N(C)C4=O)s2)c1`: -4.12%. In the case of `COc1ccccc1C1CC(=O)Nc2c1c(=O)[nH]n2C(C)C` (stereo unspecified), the Percent Effect was -1.35%. As to `O=C(c1c[nH]nn1)N1CCCC1C1CCCCC1` (stereo unspecified), the Percent Effect was determined as 85.6%. With `O=C(N1CCCC1)N1C[C@H]2CCC[C@@]2(COCc2ccccn2)C1`, the Percent Effect is 2.76%.
